About 2,000 (36%) of roughly 5,500 compounds were called active. About 18% were inconclusive and are not listed. Rule as the data show it: active = normalized growth mostly below about 0.91 (no sharp cut-off); inconclusive = no clear call, values can overlap the other calls; inactive = mostly above about 0.92. Some of the results follow.
Assay: chemical genetic growth profiling, strain panel (AID 1159580);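 also: tested at 20 µM; growth read once vehicle control cultures reached saturation at 30 °C; 1 = growth at the plate median or of vehicle wells; lower values mean less growth of the strain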
Settings: growth OD

C/C=C(/C(=C/C)c1ccc(O)cc1)c1ccc(O)cc1
normalized growth (S. cerevisiae deletion strains, locus YKL009W, strain mrt4, stronger effect = lower value): 0.81 (active) | normalized growth (S. cerevisiae deletion strains, locus YKL068W, stronger effect = lower value): 0.961 (inactive) | normalized growth (S. cerevisiae deletion strains, locus YKL085W, strain MDH1 (second series), stronger effect = lower value): 0.764 (active) | normalized growth (S. cerevisiae deletion strains, locus YKL085W, strain MDH1, stronger effect = lower value): 0.764 (active) | normalized growth (S. cerevisiae deletion strains, locus YKL160W, strain elf1, stronger effect = lower value): 0.947 (inactive) | normalized growth (S. cerevisiae deletion strains, locus YKL190W, strain CNB1, stronger effect = lower value): 0.976 (inactive) | normalized growth (S. cerevisiae deletion strains, locus YKR001C, strain vps1, stronger effect = lower value): 0.531 (active) | normalized growth (S. cerevisiae deletion strains, locus YKR026C, strain gcn3, stronger effect = lower value): 0.986 (inactive) | normalized growth (S. cerevisiae deletion strains, locus YKR091W, strain srl3, stronger effect = lower value): 0.995 (inactive) | normalized growth (S. cerevisiae deletion strains, locus YLL001W, strain dnm1, stronger effect = lower value): 0.948 (inactive) | normalized growth (S. cerevisiae deletion strains, locus YLL026W, stronger effect = lower value): 0.969 (inactive) | normalized growth (S. cerevisiae deletion strains, locus YLL041C, strain sdh2, stronger effect = lower value): 0.965 (inactive) | normalized growth (S. cerevisiae deletion strains, locus YLR027C, strain aat2, stronger effect = lower value): 0.959 (inactive) | normalized growth (S. cerevisiae deletion strains, locus YLR039C, strain RIC1, stronger effect = lower value): 0.368 (active) | normalized growth (S. cerevisiae deletion strains, locus YLR058C, strain SHM2, stronger effect = lower value): 0.759 (active) | normalized growth (S. cerevisiae deletion strains, locus YLR102C, strain apc9, stronger effect = lower value): 0.991 (inactive) | normalized growth (S. cerevisiae deletion strains, locus YLR113W, strain HOG1, stronger effect = lower value): 0.985 (inactive) | normalized growth (S. cerevisiae deletion strains, locus YLR221C, strain rsa3, stronger effect = lower value): 0.982 (inactive) | normalized growth (S. cerevisiae deletion strains, locus YLR258W, strain gsy2, stronger effect = lower value): 0.996 (inactive) | normalized growth (S. cerevisiae deletion strains, locus YLR262C, strain YPT6 (second series), stronger effect = lower value): 0.659 (active) | normalized growth (S. cerevisiae deletion strains, locus YLR262C, strain YPT6, stronger effect = lower value): 0.292 (active) | normalized growth (S. cerevisiae deletion strains, locus YLR268W, strain sec22, stronger effect = lower value): 0.866 (active) | normalized growth (S. cerevisiae deletion strains, locus YLR320W, strain mms22, stronger effect = lower value): 0.978 (inactive) | normalized growth (S. cerevisiae deletion strains, locus YLR330W, strain CHS5, stronger effect = lower value): 0.724 (active) | normalized growth (S. cerevisiae deletion strains, locus YLR342W, strain FKS1 (second series), stronger effect = lower value): 0.683 (active) | normalized growth (S. cerevisiae deletion strains, locus YLR342W, strain FKS1, stronger effect = lower value): 0.943 (inactive) | normalized growth (S. cerevisiae deletion strains, locus YLR357W, strain rsc2, stronger effect = lower value): 0.989 (inactive) | normalized growth (S. cerevisiae deletion strains, locus YLR370C, strain arc18, stronger effect = lower value): 1 (inactive) | normalized growth (S. cerevisiae deletion strains, locus YLR371W, strain rom2, stronger effect = lower value): 0.453 (active) | normalized growth (S. cerevisiae deletion strains, locus YLR384C, strain iki3, stronger effect = lower value): 0.983 (inactive) | normalized growth (S. cerevisiae deletion strains, locus YLR418C, strain cdc73, stronger effect = lower value): 0.542 (active) | normalized growth (S. cerevisiae deletion strains, locus YML016C, strain PPZ1, stronger effect = lower value): 0.914 (active) | normalized growth (S. cerevisiae deletion strains, locus YML032C, strain rad52, stronger effect = lower value): 0.691 (active) | normalized growth (S. cerevisiae deletion strains, locus YML120C, strain ndi1, stronger effect = lower value): 0.909 (active) | normalized growth (S. cerevisiae deletion strains, locus YML124C, strain tub3, stronger effect = lower value): 0.971 (inactive) | normalized growth (S. cerevisiae deletion strains, locus YMR058W, strain fet3, stronger effect = lower value): 0.932 (inactive) | normalized growth (S. cerevisiae deletion strains, locus YMR078C, strain ctf18, stronger effect = lower value): 0.979 (inactive) | normalized growth (S. cerevisiae deletion strains, locus YMR125W, strain sto1, stronger effect = lower value): 0.924 (inactive) | normalized growth (S. cerevisiae deletion strains, locus YMR129W, stronger effect = lower value): 0.986 (inactive) | normalized growth (S. cerevisiae deletion strains, locus YMR205C, strain PFK2, stronger effect = lower value): 0.958 (inactive) | normalized growth (S. cerevisiae deletion strains, locus YMR223W, strain ubp8, stronger effect = lower value): 0.745 (active) | normalized growth (S. cerevisiae deletion strains, locus YMR231W, strain pep5, stronger effect = lower value): 0.975 (inactive) | normalized growth (S. cerevisiae deletion strains, locus YMR263W, strain SAP30, stronger effect = lower value): 0.851 (active) | normalized growth (S. cerevisiae deletion strains, locus YMR307W, strain GAS1, stronger effect = lower value): 0.336 (active) | normalized growth (S. cerevisiae deletion strains, locus YNL067W, strain RPL9B, stronger effect = lower value): 0.863 (active) | normalized growth (S. cerevisiae deletion strains, locus YNL071W, strain lat1, stronger effect = lower value): 0.906 (active) | normalized growth (S. cerevisiae deletion strains, locus YNL183C, strain NPR1, stronger effect = lower value): 0.971 (inactive) | normalized growth (S. cerevisiae deletion strains, locus YNL209W, strain ssb2, stronger effect = lower value): 1 (inactive) | normalized growth (S. cerevisiae deletion strains, locus YNL233W, strain BNI4, stronger effect = lower value): 0.76 (active) | normalized growth (S. cerevisiae deletion strains, locus YNL248C, strain rpa49, stronger effect = lower value): 0.951 (inactive) | normalized growth (S. cerevisiae deletion strains, locus YNL250W, strain rad50, stronger effect = lower value): 0.871 (active) | normalized growth (S. cerevisiae deletion strains, locus YNL271C, strain bni1, stronger effect = lower value): 0.899 (active) | normalized growth (S. cerevisiae deletion strains, locus YNL298W, strain CLA4, stronger effect = lower value): 0.629 (active) | normalized growth (S. cerevisiae deletion strains, locus YNL307C, strain MCK1, stronger effect = lower value): 0.707 (active) | normalized growth (S. cerevisiae deletion strains, locus YNL322C, strain KRE1 (second series), stronger effect = lower value): 0.985 (inactive) | normalized growth (S. cerevisiae deletion strains, locus YNR049C, strain mso1, stronger effect = lower value): 0.99 (inactive) | normalized growth (S. cerevisiae deletion strains, locus YNR052C, strain pop2, stronger effect = lower value): 0.383 (active) | normalized growth (S. cerevisiae deletion strains, locus YOL006C, strain TOP1, stronger effect = lower value): 0.456 (active) | normalized growth (S. cerevisiae deletion strains, locus YOL012C, strain htz1): 1.01 (inactive) | normalized growth (S. cerevisiae deletion strains, locus YOL147C, strain pex11, stronger effect = lower value): 0.839 (active) | normalized growth (S. cerevisiae deletion strains, locus YOR001W, strain rrp6, stronger effect = lower value): 0.967 (inactive) | normalized growth (S. cerevisiae deletion strains, locus YOR061W, strain CKA2, stronger effect = lower value): 0.879 (active) | normalized growth (S. cerevisiae deletion strains, locus YOR069W, strain VPS5, stronger effect = lower value): 0.896 (active) | normalized growth (S. cerevisiae deletion strains, locus YOR070C, strain gyp1, stronger effect = lower value): 0.989 (inactive) | normalized growth (S. cerevisiae deletion strains, locus YOR080W, strain dia2, stronger effect = lower value): 0.97 (inactive) | normalized growth (S. cerevisiae deletion strains, locus YOR083W, strain WHI5, stronger effect = lower value): 0.929 (inactive) | normalized growth (S. cerevisiae deletion strains, locus YOR106W, strain vam3, stronger effect = lower value): 0.914 (inactive) | normalized growth (S. cerevisiae deletion strains, locus YOR136W, strain idh2, stronger effect = lower value): 0.938 (inactive) | normalized growth (S. cerevisiae deletion strains, locus YOR144C, strain elg1, stronger effect = lower value): 0.86 (active) | normalized growth (S. cerevisiae deletion strains, locus YOR184W, strain ser1, stronger effect = lower value): 0.609 (active) | normalized growth (S. cerevisiae deletion strains, locus YOR231W, strain MKK1, stronger effect = lower value): 0.964 (inactive) | normalized growth (S. cerevisiae deletion strains, locus YOR265W, strain rbl2, stronger effect = lower value): 0.976 (inactive) | normalized growth (S. cerevisiae deletion strains, locus YOR270C, strain vph1, stronger effect = lower value): 0.911 (inactive) | normalized growth (S. cerevisiae deletion strains, locus YOR290C, strain snf2, stronger effect = lower value): 0.971 (inactive) | normalized growth (S. cerevisiae deletion strains, locus YOR316C, strain cot1, stronger effect = lower value): 0.993 (inactive) | normalized growth (S. cerevisiae deletion strains, locus YPL051W, strain arl3, stronger effect = lower value): 0.956 (inactive) | normalized growth (S. cerevisiae deletion strains, locus YPL078C, strain atp4, stronger effect = lower value): 0.901 (inactive) | normalized growth (S. cerevisiae deletion strains, locus YPL106C, strain sse1, stronger effect = lower value): 0.975 (inactive) | normalized growth (S. cerevisiae deletion strains, locus YPL240C, strain hsp82, stronger effect = lower value): 0.981 (inactive) | normalized growth (S. cerevisiae deletion strains, locus YPL241C, strain CIN2, stronger effect = lower value): 0.988 (inactive) | normalized growth (S. cerevisiae deletion strains, locus YPL256C, strain CLN2, stronger effect = lower value): 0.992 (inactive) | normalized growth (S. cerevisiae deletion strains, locus YPR119W, strain clb2, stronger effect = lower value): 0.981 (inactive) | normalized growth (S. cerevisiae deletion strains, locus YPR141C, strain kar3, stronger effect = lower value): 0.978 (inactive) | normalized growth (S. cerevisiae deletion strains, locus YPR163C, strain tif3, stronger effect = lower value): 0.91 (active) | normalized growth (S. cerevisiae deletion strains, locus YPR167C, strain met16, stronger effect = lower value): 0.854 (active) | normalized growth (S. cerevisiae deletion strains, strain wtn01, stronger effect = lower value): 0.837 (active) | normalized growth (S. cerevisiae strains, strain wild type, stronger effect = lower value): 0.877 (active)

Source: PubChem BioAssay AID1159580 (chemical genetic matrix, 2015)
